Assay outcomes deposited in PubChem by National Center for Advancing Translational Sciences (NCATS).
This excerpt belongs to a sample that is enriched for hits.
nsP2pro inh – Primary qHTS for inhibitors of NSP2Pro chikungunya virus (CHIKV); Polyprotein P1234 (Chikungunya virus (strain S27-African prototype)), Q8JUX6; FRET peptide cleavage, nsP2pro, fluorescence 1 h; Potency, µM (titrated, usually from 24.9 µM), for the others: at the highest dose activity change, negative = inhibition, usual class: inhibitors; 31,000 tested, 1.1% active; note: nearly all actives have a fitted effect of over 60% in size
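Purified recombinant nsP2pro (150 nM final) in 10 mM Tris-HCl pH 8.0 with 0.01% Tween 20 was preincubated 15 min at room temperature with compound (7 concentrations, up to 25 uM). FRET peptide 2 substrate (2.5 uM final) was then added; fluorescence was read after 1 h.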
CHIKV nsP2 cell – Secondary cell base assay for inhibitors of NSP2Pro Chikungunya virus (CHIKV) | 450 tested, 10% active | Potency, µM (top dose mostly 51.1 µM), for the others: top-dose activity change, negative = inhibition, most hits filed as inhibitors | cell-based CHIKV nsP2 protease reporter assay | shares compounds with nsP2pro inh; note: nearly all actives have a fitted effect of over 70% in size
CHIKV NSP2 FL – Selectivity profile for inhibitors of NSP2Pro chikungunya virus (CHIKV): Full length NSP2 enzyme counterscreen (CHIKV-NSP2); shares compounds with nsP2pro inh; Full-length CHIKV NSP2 protease enzymatic counterscreen; Potency, µM (top dose mostly 50.7 µM), without a hit: at the top dose activity change, negative = inhibition, most hits filed as inhibitors; 410 tested, 39% active; note: nearly all actives have a fitted effect of over 65% in size
Furin counter – Selectivity profile for inhibitors of NSP2Pro chikungunya virus (CHIKV): Human furin counterscreen | AID 1964102, 2024 | Potency, µM (top dose mostly 50.6 µM), for the others: top-dose activity change, negative = inhibition, most hits filed as inhibitors | 410 tested, 6% active | Recombinant human furin enzymatic counterscreen, fluorogenic substrate | shares compounds with nsP2pro inh
nsP2 NS23 pep – Selectivity profile for inhibitors of NSP2Pro chikungunya virus (CHIKV): Endogenous NS2/3 peptide Counterscreen; AID 1964103, 2024; 410 tested, 34% active; Purified CHIKV nsP2 protease, endogenous NS2/3 peptide cleavage; Potency, µM (titrated, usually from 51 µM), inactives show top-dose activity change, negative = inhibition, most hits filed as inhibitors; shares compounds with nsP2pro inh; note: nearly all actives have a fitted effect of over 55% in size
Papain counter – Selectivity profile for inhibitors of NSP2Pro chikungunya virus (CHIKV): Papain Counterscreen | shares compounds with nsP2pro inh | AID 1964104, 2024 | purified papain protease activity, enzymatic inhibition | Potency, µM (top dose mostly 51 µM), for the others: at the highest dose activity change, negative = inhibition, actives largely listed as inhibitors | 410 tested, 5% active
nsP2pro confirm – Confirmatory qHTS for inhibitors of NSP2Pro chikungunya virus (CHIKV); shares compounds with nsP2pro inh; CHIKV nsP2 protease enzymatic activity, qHTS; Potency, µM (series often up to 25.5 µM), inactives show at the highest dose activity change, negative = inhibition, actives largely listed as inhibitors; 410 tested, 43% active; note: nearly all actives have a fitted effect of over 75% in size
HCV NS3 4A cs – Selectivity profile for inhibitors of NSP2Pro chikungunya virus (CHIKV): NS34A-HCV Counterscreen. shares compounds with nsP2pro inh. AID 1964106, 2024. Potency, µM (top dose mostly 50.9 µM), usual class: inhibitors. 410 tested, 20% active. HCV NS3/4A protease biochemical counterscreen; note: nearly all actives have a fitted effect of over 55% in size
An asterisk follows results filed as active; i = inactive; ? = inconclusive; / = not tested or not shown; [ ] = dose if it differs, or a comment. Calls come from the whole dose curve. % is set by controls: 0 for no effect and ±100 for the full control effect; potency is the fitted concentration of half-maximal effect.

SMILES	nsP2pro inh	CHIKV nsP2 cell	CHIKV NSP2 FL	Furin counter	nsP2 NS23 pep	Papain counter	nsP2pro confirm	HCV NS3 4A cs
CCCCNC(=O)CN1CCN(c2ccc(NC(=O)c3ccc(OC)cc3)cc2C(=O)O)CC1	4.47µM*	?	4.11µM*	?	7.3µM*	-1.5%	6.34µM*	1.83µM*
O=C(Nc1ccc(Cl)cc1)C1CCCN(C(=O)c2cccc(-c3ccco3)c2)C1 (centres undefined)	7µM*	?	-19.0%	-8.2%	-24.2%	-15.5%	?	i
O=C(c1ccno1)N1C[C@@H]2OCC(=O)N(CC3CCCCC3)[C@@H]2C1	7.8%[39.2 µM]	/	/	/	/	/	/	/
COc1ccccc1N1CCN(C(c2ccccc2)c2nnc(-c3ccccc3Cl)o2)CC1 (centres undefined)	-9.8%	/	/	/	/	/	/	/
C/C=C/c1ccc(OC)cc1	-6.6%	/	/	/	/	/	/	/
O=C(c1cnc2n1CCN(CCc1ccccc1)CC2)N1CCC(c2ccccc2)CC1	i	/	/	/	/	/	/	/
Cc1ccc(S(=O)(=O)n2cc(C(=O)Nc3ccc(-c4ccccc4)cc3)c3ccccc32)cc1	i	/	/	/	/	/	/	/
CCCCN(CCCC)C(=S)[S-].CCCCN(CCCC)C(=S)[S-].[Zn+2]	0.556µM*	?	0.231µM*	7.3µM*	1.63µM*	4.11µM*	0.356µM*	i
COc1cccc(-c2ccc(CN3CCCC(NC(=O)c4ccc(Cl)cc4)C3)cc2)c1 (centres undefined)	0.7%	/	/	/	/	/	/	/
N#Cc1ccc(O[C@@H]2CCOC[C@H]2NC(=O)CCCn2cncn2)cc1	-2.4%	/	/	/	/	/	/	/
CN(Cc1ccc(Oc2ncccn2)cc1)CC1CCN(CCc2ccc(F)cc2)CC1	-6.8%	/	/	/	/	/	/	/
C=C1CCC2C(C)(C)CC(O)CC2(C)C1CCC(C)CC(=O)O (centres undefined)	31.8%	/	/	/	/	/	/	/
COC(=O)[C@@]1(O)C=CC[C@@H]2[C@@]3(C)C[C@@H](c4ccoc4)OC(=O)[C@H]3CC[C@]21C	2.72µM*	5.1%[33.5 µM]	-23.4%[33.5 µM]	1.8%[33.5 µM]	3.8%[33.5 µM]	0.9%[33.5 µM]	?	i
COc1ccc(NC(=O)c2cc(-c3ccc(C)c(C)c3)nc3ccccc23)cc1	-1.4%	/	/	/	/	/	/	/
O=c1oc2cc(O)ccc2c2ccc(O)cc12	-8.0%	/	/	/	/	/	/	/
O=C(NC1CCN(C(=O)c2ccc(-c3cncnc3)cc2)CC1)c1ccccc1F	i	/	/	/	/	/	/	/
Cc1coc2c1C(=O)C(=O)c1c-2ccc2c1CCCC2(C)C	?	-8.1%	11.6µM*	-15.4%	?	?	?	i
CN(C)c1ccc(CNc2nc(-c3ccco3)nn2C(=O)c2cccc([N+](=O)[O-])c2)cc1	-5.3%	/	/	/	/	/	/	/
CC(C)=CCn1c(-c2cc(C)oc2C)cn2cc(C(=O)N(C)CC(C)C)nc2c1=O	-14.6%	/	/	/	/	/	/	/
O=C(O[C@H]1C[N+]2(CCCOc3ccccc3)CCC1CC2)C(O)(c1cccs1)c1cccs1	2.4%	/	/	/	/	/	/	/
O=C(O)c1ccc(Cc2c(-c3cccc(-c4ccccc4)c3)[nH]n(-c3nc(C(=O)O)cs3)c2=O)cc1	i	/	/	/	/	/	/	/
C[C@H]1O[C@]2(CS1)CN1CCC2CC1	7.5%	/	/	/	/	/	/	/
O=S(=O)(Nc1ccc2ccccc2c1)c1ccc(NCc2cccc(Cl)c2O)cc1	3.8%	/	/	/	/	/	/	/
